PLK1 PBD block: blocks phosphopeptide binding to human PLK1 polo-box domain | P53350 | Plk1 PBD binding of FITC phosphopeptide, fluorescence polarization | Potency, µM, actives largely listed as inhibitors | 360,000 compounds, 2.8% hits | AID 720504; note: series mostly up to about 57 µM; nearly all actives have a fitted effect of over 65% in size
HP1b chromo inh: HP1-beta chromodomain-methylated histone interaction inhibition. P83916. AlphaScreen HP1-beta / biotin-H3K9me3 peptide binding. Potency, µM (titrated, usually from 114 µM), hits mostly inhibitors. 390,000 compounds, 0.56% hits; note: nearly all actives have a fitted effect of over 70% in size
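HP1-beta protein (50 nM final) preincubated 30 min at room temperature with biotinylated H3(1-18)K9me3 peptide (50 nM) in PBS pH 7.4, 0.01% Tween-20, then compound added for 30 min. AlphaScreen streptavidin donor/nickel chelate acceptor beads (10 ug/mL final), 30 min dark, luminescence read.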
G9a block: blocks human histone lysine methyltransferase G9a; G9a H3K9 monomethylation, AlphaScreen, 2 h; 350,000 compounds, 8.8% hits; Q96KQ7; Potency, µM (series often up to 102 µM), actives largely listed as inhibitors; note: nearly all actives have a fitted effect of over 75% in size
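AlphaScreen detection with an anti-monomethyl H3K9 antibody quantified product after a 2 h room-temperature reaction containing 500 nM biotinylated H3K9 peptide, 20 µM SAM and 20 nM enzyme, which had been preincubated 15 min with compound.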
BAZ2B block: inhibitors of human BAZ2B bromodomain; Q9UIF8; AlphaScreen BAZ2B-H3K14Ac peptide displacement; Potency, µM (doses to about 114 µM), hits mostly inhibitors; 360,000 compounds, 4.4% hits; AID 504333; note: nearly all actives have a fitted effect of over 60% in size
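BAZ2B (50 nM) with biotin-H3(5-23)K14Ac peptide (50 nM) in PBS pH 7.4, 0.01% Tween-20, preformed 30 min, then compound 30 min at room temperature; top concentration 110uM. AlphaScreen streptavidin donor/nickel chelate acceptor beads (10 ug/mL final), 20 min dark, signal read.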
PI5P4K alpha inh: inhibitors of human PI5P4K alpha; PI5P4Kalpha enzyme, ADP-Glo luminescence, 60 min; stronger effect = lower value; max response, %; 330,000 compounds, 1.2% hits; active = max response of -50% or lower; inconclusive = between -30% and -50%; inactive = -30% or higher; note: value at the top dose of about 77 µM
Target sequence (P48426 whole entry, looked up): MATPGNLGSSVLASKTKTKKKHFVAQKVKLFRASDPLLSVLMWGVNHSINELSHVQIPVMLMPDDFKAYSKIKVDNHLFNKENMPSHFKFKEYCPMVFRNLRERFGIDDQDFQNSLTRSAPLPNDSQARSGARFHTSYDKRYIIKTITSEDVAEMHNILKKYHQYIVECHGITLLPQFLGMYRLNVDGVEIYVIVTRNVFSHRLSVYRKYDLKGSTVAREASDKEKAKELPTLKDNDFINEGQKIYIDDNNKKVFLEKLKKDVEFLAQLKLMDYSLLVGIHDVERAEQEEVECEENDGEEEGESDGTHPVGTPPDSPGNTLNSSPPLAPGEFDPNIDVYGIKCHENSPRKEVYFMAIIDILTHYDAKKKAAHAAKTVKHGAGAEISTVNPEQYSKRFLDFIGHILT
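Single end-point luminescence (ADP-Glo) quantified ADP from PI5P4Kalpha turnover; ATP 5 microM final, 1 h at RT, 0.1% CHAPS and 0.28 mM EGTA in HEPES pH 7.4.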
JMJD2A Tudor inh: JMJD2A Tudor domain (human) inhibition. O75164. AlphaScreen JMJD2A-Tudor / H3K4me3 peptide binding. Potency, µM (highest dose often 114 µM), most hits filed as inhibitors. 390,000 compounds, 4.4% hits; note: nearly all actives have a fitted effect of over 50% in size
A number is an active result; 0 = inactive; ? = inconclusive; - = no result shown; [ ] = remark or other dose. Only some compounds are listed: those with a hit (about 12% of all), similar ones and a draw of the others. Unless noted, calls come from the whole dose curve; as a rule, active = well fitted curve in the direction sought with a large enough effect; inconclusive = small, poorly fitted or top-dose-only effect, or another doubt; inactive = no such curve, though single readings can be large; an effect the other way counts as inactive or inconclusive.

SMILES | PLK1 PBD block | HP1b chromo inh | G9a block | BAZ2B block | PI5P4K alpha inh | JMJD2A Tudor inh
CC(NCc1cccs1)C(=O)NC1CCCCC1 (centres undefined) | 0 | ? | ? | 39.8µM | 0 | 20µM
COc1ccc(S(=O)(=O)NNC(=O)C23CC4CC(CC(C4)C2)C3)cc1 | 0 | 0 | 79.4µM | 0 | 0 | 0
Cc1cc(-c2cccs2)c(C#N)c(=S)[nH]1 | ? | 0 | 1.58µM | 0 | 0 | 7.94µM
COC(=O)[C@]1(C)N[C@H](CN(C)S(=O)(=O)c2ccc(C(C)(C)C)cc2)[C@@H]2C(=O)N(C)C(=O)[C@@H]21 | 0 | 0 | - | - | 0 | 0
CCCC(C)NC(=O)CN1C(=O)NC2(CCc3ccccc32)C1=O (centres undefined) | 0 | 0 | 0 | 0 | 0 | 0
COc1ccccc1CN1CN(S(=O)(=O)c2ccccc2)c2nc3ccccc3nc21 | ? | 0 | 31.6µM | 0 | 0 | 0[11.4 µM]
Cc1cccc(OCCNc2cc(N3CCN(C)CC3)ccc2[N+](=O)[O-])c1 | 0 | 50µM | 0 | ? | 0 | 40µM
Cc1cccc(NS(=O)(=O)c2ccc(C)c(C(=O)NCC(c3cccs3)N(C)C)c2)c1 (centres undefined) | 0 | 0 | ? | 0 | 0 | 0
Cn1c(=O)c2ncn(C)c2n(C)c1=O | 0 | 0 | - | - | 0 | 0
COc1cc2c(cc1OC)CN(Cc1cc(=O)oc3cc(C)c(C)cc13)CC2 | 0 | 0 | 7.9µM | 0 | 0 | 0
CCOc1c(Cl)cc(CNc2ccc(S(N)(=O)=O)cc2)cc1OC | 0 | 0 | 0 | 0 | 0 | 0
CCOC(=O)c1sc(NC(=O)c2cc(-c3ccc(C)cc3)nc3ccccc23)c(C#N)c1C | 2.67µM | ? | 5.62µM | 0 | 0 | 79.4µM
c1ccc(-c2cnnc(SCc3cn4cccnc4n3)n2)cc1 | 0 | 0 | ? | 0 | 0 | 0
COc1ccc(Nc2cc(C(=O)NCc3cccnc3)c3ccccc3n2)c(OC)c1 | - | - | 45µM | ? | - | -
CC(C)CNC(=O)/C=C/C=C/CCCC/C=C/c1ccc2c(c1)OCO2 | 0 | 0 | 0[2.33 µM] | 0 | 0 | 0
Cc1ccc(C)c(NC(=O)CN(C)C(=O)c2ccc(-c3cccc(C(F)(F)F)c3)o2)c1 | 0 | 0 | 0 | 0 | 0 | 0
Cc1cc(C)cc(NC(=O)C(=O)NCC(c2cccnc2)N2CCOCC2)c1 (centres undefined) | - | 0 | 0 | 79µM | - | 0
O=C(NNC(=O)c1cc2cc(Br)ccc2oc1=O)c1ccc(O)cc1O | ? | 0 | 0 | 11.2µM | 0 | ?
CC(Oc1cccc(Cl)c1)C(=O)NCc1ccc(S(N)(=O)=O)cc1 (centres undefined) | 19µM | 0 | - | 0 | 0 | ?
Cc1sc2nc(CN3CCOCC3)nc(N3CCOCC3)c2c1C | 0 | ? | 3.5µM | 50µM | 0 | ?
CC(=O)N1CCN(CC(=O)Nc2cc([N+](=O)[O-])ccc2Cl)CC1 | 0 | 0 | 40µM | 0 | 0 | 0
CCC(=O)NC(c1ccc(OC)cc1)c1cc(Cl)c2cccnc2c1O (centres undefined) | 0 | 0 | 0 | 0 | 0 | 0
CCCCCCCCN1C(=O)[C@H](CC(=O)NCc2ccc(OC)c(OC)c2)C[C@@]2(C(=O)OC)CC(C)(C)CC=C12 | 0 | - | - | - | 0 | -
Cc1nn(-c2ccccc2)c(Cl)c1/C=N/N1CCN(c2ccccn2)CC1 | 0 | 0 | 0[0.0925 µM] | 0 | 0 | 0
Cc1cccc2c(N=Nc3ccccc3)c(O)[nH]c12 | 0 | 0 | 40µM | 0 | 0 | 0
COC(=O)c1cc2oc(C)cc2n1CC(=O)Nc1ccc(C(C)C)cc1 | - | 0 | 0 | 0 | - | 0
O=c1cc2oc3cc(O)c(O)cc3c(-c3ccccc3[N+](=O)[O-])c-2cc1O | 0 | 0.79µM | 1.4µM | 1.1µM | -61 | 0.71µM
CC(=O)Nc1ccc2c(c1)nc1n2CCSC1 | 0 | 0 | 0 | 0 | - | 0

Screens deposited in PubChem by National Center for Advancing Translational Sciences (NCATS).
